Consider 15 compounds from PubChem BioAssay (NCI).

The panel holds about 83,000 compounds, 20% with a hit somewhere; the sample as a whole holds those more often.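 Single-concentration screen, 48 h exposure, 96-well plates. Endpoint: percent growth. Below 10 = active.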 A number with no mark means an inactive call. Activity calls are given as the source filed them.

What all share (test): NCI-60 one-dose screen, 48 h (100 = growth as untreated, 0 = no growth, -100 = all killed)
Holding throughout (settings): 10 µM unless noted

The subject of assay [1] is T-47D breast.
Assay [2] deals with BT-549 breast.
Assay [3] has as its system MDA-MB-435 melanoma.
Assay [4] deals with SW-620 colon.
In assay [5] the test system is MCF7 breast.
The subject of assay [6] is HCT-116 colon.
The test system of assay [7] is HCC-2998 colon.
Assay [8] has as its system KM12 colon.

For `CCCn1c(=O)[nH]c(N)c([C@H]2c3ccccc3Oc3[nH]c(=O)n(CCC)c(=O)c32)c1=O`, the growth was 34.7% in assay [1]; 42.8% in assay [2]; 84.4% in assay [3]; 61.2% in assay [4]; 26.4% in assay [5]; 32.5% in assay [6]. Further, the growth was 104% in assay [7] and 99.8% in assay [8].
Regarding `COc1cc(-c2nn(-c3ccc(C(=O)O)cc3)cc2C(=O)O)ccc1O`, the growth in assay [1] is 93.2%; in assay [2], 70.3%; in assay [3], -5.36% (active); in assay [4], 32.1%; in assay [5] it was 35.3%; in assay [6], 86.6%. In addition, the growth in assay [7] was 91.3%; in assay [8], 42.5%.
For `Cc1cc2nc3[nH]c4ccccc4c3nc2cc1C`, the growth in assay [1] is 58.9%; in assay [2], 92.4%; in assay [3], 120%; in assay [4] it was 73.3%; in assay [5], 48.2%; in assay [6] it was 46.1%. The growth in assay [7] is 98.4%; in assay [8], 77.9%.
Take `O=S(=O)(Nc1ccc(OC(F)F)cc1)c1ccc(-c2cnc(C3CC3)o2)cc1`: the growth in assay [1] was 48.3%; in assay [2], 63.4%; in assay [3], 8.1% (active); in assay [4], 35.2%; in assay [5] it was 39.1%; in assay [6], 65.4%. Further, the growth was 80.5% in assay [7] and 74.1% in assay [8].
As for `COc1cc(/C=C/C(=O)c2c(C)oc3nc[nH]c(=O)c23)cc(OC)c1OC`, the growth in assay [1] is 58.9%; in assay [2] it was 72.6%; in assay [3] it was 74.4%; in assay [4] it was 77.5%; in assay [5], 47.9%; in assay [6] it was 61.3%. Moreover, the growth in assay [7] is 112%; in assay [8], 96.9%.
Regarding `COc1cc(CNc2oc(-c3ccccc3)c(-c3ccccc3)c2C#N)cc(CN2CCN(C)CC2)c1O`, the growth in assay [1] is 74%; in assay [2] it was 76.4%; in assay [3], 40.5%; in assay [4] it was 31.8%; in assay [5], 14.9%; in assay [6], 36.7%. Also, the growth in assay [7] was 37.4%; in assay [8] it was 66.7%.
`CN(C)c1ccc(NC(=O)c2ccc(/C=C/C(=O)c3ncc[nH]3)cc2)cc1`: the growth in assay [1] is 46.6%; in assay [2], 63.1%; in assay [3], 51.7%; in assay [4] it was 21.1%; in assay [5], 12.1%; in assay [6] it was 46.4%. Moreover, the growth in assay [7] was 87.9%; in assay [8] it was 10.2%.
Turning to `COc1cccc(-c2nc3sccn3c2-c2ccnc(NCCCNS(=O)(=O)c3cccc(F)c3)c2)c1`, the growth is -8.47% (active) in assay [1]; 6.32% (active) in assay [2]; 12.2% in assay [3]; 50% in assay [4]; 24.8% in assay [5]; 20.8% in assay [6]. In addition, the growth is 64.7% in assay [7] and 23.2% in assay [8].
As for `C#Cc1cccc(NC(=O)c2ccccc2NC(=O)C=C)c1`, the growth in assay [1] is 76.6% [8.25 µM]; in assay [2], 102% [8.25 µM]; in assay [3], 103% [8.25 µM]; in assay [4], 109% [8.25 µM]; in assay [5], 82.4% [8.25 µM]; in assay [6], 102% [8.25 µM]. The growth in assay [7] was 104% [8.25 µM]; in assay [8], 97.8% [8.25 µM].
In the case of `C#CCOc1ccc2ncnc(Nc3cccc(CNC(=O)C=C)c3)c2c1`, the growth in assay [1] is 87.9% [8.25 µM]; in assay [2], 96.4% [8.25 µM]; in assay [3] it was 97.1% [8.25 µM]; in assay [4], 107% [8.25 µM]; in assay [5], 87% [8.25 µM]; in assay [6], 104% [8.25 µM]. The growth in assay [7] is 106% [8.25 µM]; in assay [8], 109% [8.25 µM].
Consider `COc1ccc(-c2cc(C(=O)N=Nc3c(O)[nH]c4ccc(Br)cc34)no2)cc1`, for which the growth in assay [1] is 93.6%; in assay [2] it was 107%; in assay [3], 101%; in assay [4], 93.7%; in assay [5] it was 94.1%; in assay [6], 91.6%. The growth in assay [7] was 104%; in assay [8], 100%.
As for `O=C1CC[C@H](c2ccc(O)c3c2C(=O)[C@@H]2O[C@@H]2C3=O)c2cccc(O)c21`, the growth in assay [1] is -26.1% (active); in assay [2], 86.8%; in assay [3], 47.3%; in assay [4] it was -41.3% (active); in assay [5] it was -31.5% (active); in assay [6], 5.4% (active). For the same compound, the growth in assay [7] is 101%; in assay [8], 85.1%.
Turning to `O=C1/C(=C(/c2ccccc2)N2CCOCC2)Cc2ccccc21`, the growth was -34.4% (active) in assay [1]; -7.68% (active) in assay [2]; 12.6% in assay [3]; 0.554% (active) in assay [4]; 17.9% in assay [5]; -46.3% (active) in assay [6]. For the same compound, the growth is -71.8% (active) in assay [7] and 36.2% in assay [8].
For `C=C(C)C1CC(O)C2(C)CCCC3C2C1CC(C)C3(C)CC/C(C)=C/C(O)C1CCC(=O)c2c(OC)cc(OC)cc21` (stereo not given), the growth in assay [1] is 37.2%; in assay [2], 60.4%; in assay [3], 41.7%; in assay [4] it was 47.1%; in assay [5], 30.1%; in assay [6] it was 28.5%. Moreover, the growth in assay [7] is 76.9%; in assay [8] it was 40.9%.
`CCOc1cc2ncc(C#N)c(Nc3ccc(OCc4cccc(F)c4)c(Cl)c3)c2cc1NC(=O)CC1CCSS1` (stereo not given): the growth in assay [1] was -0.0513% (active); in assay [2], 44.6%; in assay [3], -26.4% (active); in assay [4] it was 90.4%; in assay [5] it was 2.9% (active); in assay [6], -24.7% (active). For the same compound, the growth in assay [7] is -25.1% (active); in assay [8] it was -67.6% (active).
